# Ins promoter up: insulin promoter activators in MIN6 cells, imaging, high-content screening, mouse beta cells; MIN6 insulin promoter-GFP reporter; hits give high values; z-score at 5 µM; 190,000 tested, 0.3% active; AID 1625, 2009;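 active = z-score above 3 at 5 µM with at least 500 cells counted in the well; inconclusive = wells under 500 cells, flagged as cytotoxic or low count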
# Lmaj promast: Leishmania major promastigote growth inhibition, primary screen; 200,000 tested, 9% active; Leishmania major promastigotes, resazurin fluorescence viability; inhibition, % at 10 µM; in the data active = inhibition above about 50%;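 note: promastigotes grown with compound for 44 hours at 28 °C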
# Insulin prom inh: inhibitors of insulin promoter-driven GFP, primary screen, imaging, TRM-6 cells (human fetal islet line), eGFP reporter, cell count | reporter expression induced with tamoxifen | AID 1273, 2008 | 130,000 tested, 0.9% active | inhibition, % at 2 µM;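 active = inhibition above the mean plus 3 SD, with well images judged a real hit on visual review, cut at about 60% in these data, passing the limit was not always enough; inconclusive = inhibition over the cutoff but images rejected on review; inactive = inhibition not above the cutoff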
# WT yeast gro inh: growth inhibition of WT strain, primary screen, mitochondrial fusion inhibitor project, WT and mutant strains, chemical genetic. mitochondrial fusion phenotypic screen. inhibition, % at 10 µM. AID 1362, 2008. 190,000 tested, 2.1% active; in the data active = inhibition above about 58%; tested in S. cerevisiae
# Autophagy HCS: autophagy modulators in MEF cells, primary screen, imaging, high-content, MEF GFP-LC3. MEF GFP-LC3 puncta imaging; test concentration mostly 10 µM. calls only at 10 µM (by protocol). 190,000 tested, 0.98% active;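 active = percentage of spot-positive cells more than 3 SD above its plate mean, without a fluorescence outlier flag or 80% toxicity; inconclusive = no clear call, values can overlap the other calls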;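 note: spot-positive cell cutoff set from DMSO-treated cells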
# * hit, by the source's call; i = inactive; ? = inconclusive; · = no result given; + = active, no number. In the library only some 11% were active in any assay of this set; here they are far more common.
SMILES,Ins promoter up,Lmaj promast,Insulin prom inh,WT yeast gro inh,Autophagy HCS
COc1cc(C)c(NC(=S)Nc2ccc(Cl)c(Cl)c2)cc1OC,0.2,10.6,·,79.5*,i
CC1CCC(NC(=O)CCNC(=O)c2ccccc2)CC1 (configuration not stated),-0.18,2.1,·,7.0,i
Cc1c(CN(C)Cc2cn(C)nc2-c2ccccc2F)[nH]c2ccccc12,-0.15,20.3,·,4.0,+
Nc1nnc(SCC(=O)OCC(=O)c2ccccc2Br)s1,-1.4,-4.4,-81.8,-12.1,i
COc1ccc(OC)c(S(=O)(=O)N(C)CC(=O)Nc2cc(Cl)ccc2OC)c1,·,99.6*,-17.2,1.5,i
COC(=O)c1cn(C(=O)OC)c2ccccc12,·,19.4,-225.9,66.3*,i
O=C(NCc1ccncc1)C(=O)NC1CC1,-0.11,-3.5,38.5,-7.2,i
CCOC(=O)c1ccc(NC(=O)c2cn(CCC#N)nc2-c2ccc3c(c2)OCCO3)cc1,-0.27,68.3*,·,-17.0,i
Cc1cc(C)nc(SCc2ccc(C(=O)O)o2)n1,·,-4.2,·,-13.9,i
O=C(COc1nc2ccccc2nc1N1CCOCC1)Nc1ccc(S(=O)(=O)N2CCCC2)cc1,-0.18,66.7*,-23.1,11.2,i
Cc1ccc(-c2cc(C(F)F)n3ncc(C(=O)Nc4c(C)nn(Cc5ccccc5Cl)c4C)c3n2)cc1,·,57.4*,32.1,75.5*,i
O=C(Nc1ccncc1)c1ccccc1-c1ccccc1,0.45,8.7,·,-3.6,i
CCOC(=O)c1ccc(Cn2c(-c3ccccc3)nnc2-c2ccccc2)o1,-0.22,16.6,18.8,43.4,i
Cc1cc(Cl)n2ncc(-c3ccccc3)c2n1,0.37,·,·,·,·
O=S(=O)(CCN1CCCCC1)Oc1ccc(Cl)cc1Cl,-0.07,·,·,·,·
C/C(=N\NC(=O)NC1CCCCC1)C1CCCCC1,?,95.3*,-93.8,-0.2,i
O=S(=O)(c1ccc2nc(SCc3ccc(Cl)cc3)[nH]c2c1)N1CCOCC1,·,81.3*,-50.0,6.9,i
CC(=O)N1N=C(c2ccccc2)OC1c1ccc([N+](=O)[O-])s1 (configuration not stated),0.06,100.3*,-193.3,-8.1,i
Nc1nn(-c2ccccc2)c(N)c1N=Nc1ccccc1F,-0.08,-1.6,-6.7,23.5,i
Cc1cc([N+](=O)[O-])c(C)cc1-c1ccc(/C=N/NC(=O)c2cccnc2)o1,-0.75,100.0*,·,-12.1,i
Cc1nn(Cc2ccccc2Cl)c(C)c1NC(=O)NC12CC3CC(CC(C3)C1)C2,·,17.1,30.0,72.6*,i
Cc1ccc(NC(=O)COC(=O)Cc2ccsc2)c(C)c1,-0.15,1.0,·,-8.4,i
CCc1cc(SC#N)ccc1N,-0.12,-4.1,·,-6.0,i
O=C(NCc1ccccn1)C1CCN(S(=O)(=O)c2ccccc2)CC1,-0.28,-2.6,0.0,-2.7,i
O=C(Cc1ccccc1)Nc1cc(Cl)ccc1Sc1ccccc1,0.26,59.8*,-10.8,4.0,i
SMILES,Ins promoter up,Lmaj promast,Insulin prom inh,WT yeast gro inh,Autophagy HCS
CC1=C(C(=O)OC(C)C)C(c2cncc(-c3ccc(F)cc3)c2)C(C#N)=C(N)O1 (configuration not stated),0.01,-0.7,-40.6,9.6,i
O=S(=O)(Nc1cccc(-c2nc3cccnc3s2)c1)c1ccc2c(c1)OCCO2,-0.25,7.6,·,67.7*,i
COc1cc(/C=C2\SC(=O)N(Cc3ccc(Cl)cc3)C2=O)cc([N+](=O)[O-])c1O,0.62,2.9,·,55.6,i
Cc1ccn2cc(C(=O)Nc3nnc(C)s3)nc2c1,0.08,-2.8,·,4.9,i
CCCN(CC(=O)Nc1cccc(Br)c1)CC(=O)Nc1ccc(F)c(F)c1F,-0.25,6.8,·,69.2*,i
CCCCCCCn1c(=N)n(CC(=O)c2ccco2)c2ccccc21,·,100.4*,-47.2,29.4,i
Cc1ccc(-c2csc3nc4c5ccccc5c(NCCCN5CCOCC5)nn4c(=O)c23)cc1,-0.91,100.6*,·,75.0*,i
CC1CN(CC(=O)NN=C(c2ccccc2)c2ccccc2)CC(C)O1 (configuration not stated),-0.55,1.1,·,5.5,i
O=C(Nc1ccc2c(c1)CCC2)c1cc(S(=O)(=O)N2CCN(c3ccccc3)CC2)ccc1Cl,0.25,44.6,-16.2,·,i
O=C(CN1CCN(CCOCCO)CC1)N1c2ccccc2Sc2ccc(Cl)cc21,-1.1,19.2,-18.8,-1.2,i
Nc1nc(-c2ccccc2)nc2sc3c(c12)CCCC3,1.29,60.0*,19.2,5.2,i
Cc1cccc(N2CN(Cc3ccco3)CNC2=S)c1,-0.24,-2.8,·,-7.3,i
NCCCNc1ccc([N+](=O)[O-])cc1C(F)(F)F,-0.22,-2.9,·,-2.3,i
COC(=O)c1c(C(=O)OC)c(C)n(Cc2ccco2)c1C,0.27,1.7,-72.7,-15.4,i
Cn1nc(C(=O)Nc2nc(-c3ccc(F)cc3)cs2)ccc1=O,0.19,·,·,·,·
Cc1nc2c([nH]c3ccccc32)c(=O)n1N,-0.34,-5.3,100.0*,1.9,i
O=C(CCc1nc(-c2cccs2)no1)NCc1ccc(F)cc1Cl,-1.11,-8.0,·,5.3,+
Cc1nc2sc(C#N)c(N)c2c2c1CCCC2,1.7,10.0,54.5,0.0,i
CC(=O)Nc1ccc(N/C(N)=N/c2nc(C)cc(C)n2)cc1,-0.54,8.6,·,-2.7,i
CCOc1ccc(NC(=O)CCC(=O)c2ccc(-c3ccccc3)cc2)cc1,-0.61,50.5*,29.7,-20.3,i
O=C1c2ccccc2C(=O)N1Cc1cnc(N2CCN(c3ccccc3)CC2)s1,-0.2,-7.0,·,9.2,i
CCCOc1ccc2c3c(c(=O)oc2c1OCCC)CCCC3,-1.24,54.4*,0.0,6.6,i
COc1cc(CN2CCNC(=O)C2CC(=O)N2CCCO2)cc(OC)c1 (configuration not stated),1.28,-0.2,-20.0,-3.9,i
O=C(CCCOc1ccccc1)NC1CCCc2ccccc21 (configuration not stated),0.38,-6.5,-16.7,-21.2,i
CCCn1c(=N)n(CCOc2ccc(OC)cc2)c2ccccc21,-4.79,94.0*,-10.8,-10.0,i
CCCCn1c(=N)n(CC(=O)c2ccc([N+](=O)[O-])cc2)c2ccccc21,-1.11,81.3*,·,23.0,+
CC(C)C[C@H](NC(=O)N1CCCCCC1)C(=O)O,0.4,·,·,·,·
Cc1cc(C)cc(NC(=O)CSc2ccc(-c3ccco3)nn2)c1,-0.01,50.9*,·,-10.4,i
